The source of these data is PubChem BioAssay.

Inconclusive results are not listed. The source made the active and inactive calls.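 Rule for the calls, unless noted: active = inhibition above 50%, about 3 SD of the validation set; inactive = the rest.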

Test [1] can be described thus: rapamycin-like changes in RPL19A-GFP expression – cell-based, S. cerevisiae, multiplex flow cytometry, primary screen (AID 1862; in the data active = percent of DMSO control GFP below about 86%;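 note: lower values mimic rapamycin by blocking the RPL19A rise seen in DMSO cells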). The note with it: S. cerevisiae RPL19A-GFP strain, flow cytometry fluorescence, 3 h; at 10 µM; stronger effect = lower value.
The nature of test [2]: TOR pathway GLN3 branch reporter MEP2-GFP changes – S. cerevisiae, multiplex flow cytometry, primary screen (AID 1867;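 active = GFP response, as percent of the DMSO control, above the screen-wide mean plus 3 SD, about 139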;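 note: median GFP channel fluorescence of barcode-gated MEP2-GFP cells measured by flow cytometry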). The note with it: S. cerevisiae MEP2-GFP strain, 3 h, at 10 µM, stronger effect = higher value, 100% means same as DMSO wells.
A short description of test [3]: TOR pathway RTG branch CIT2 reporter changes – S. cerevisiae, GFP fusion, multiplex flow cytometry, primary screen (AID 1870;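 active = percent response above a set limit, the screen-wide mean plus 3 SD, cut at about 130% in these data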;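 note: barcoded CIT2-GFP strain pooled with four other GFP strains with rapamycin as positive control; median GFP fluorescence per well over plate mean of DMSO wells so 100% = DMSO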). The note with it: S. cerevisiae CIT2-GFP expression, 3 h, at 10 µM, stronger effect = higher value.
Test [4] in a line: TOR pathway LAP4-GFP level changes – S. cerevisiae, multiplex flow cytometry, primary screen (AID 1873;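 active = GFP signal, as percent of the solvent control, above the screen mean plus 3 SD, about 149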). The following applies: S. cerevisiae LAP4-GFP expression, 3 h, at 10 µM, stronger effect = higher value. (In general: A flow cytometer gives signals particle by particle.)
A short description of test [5]: yeast AGP1-GFP level changes, GLN3 branch – cell-based, multiplex flow cytometry, S. cerevisiae, primary screen (AID 1887;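 active = GFP signal above the screen-wide mean plus 3 SD, that is over about 124.5% of the solvent control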;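 note: AGP1-GFP fusion strain of S. cerevisiae within a five-strain barcoded multiplex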). The note with it: 3 h, at 10 µM, stronger effect = higher value.
Test [6] in a line: reduced mouse 2C T cell binding to pMHC/ICAM-1 vesicles – MLPCN validation set, flow cytometry, LFA-1/ICAM-1 modulator project, pilot screen (AID 2523;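 active = response below a set limit, under 55% cells CD8-positive and vesicle-bound, and CD8 cells' 90th-percentile brightness under 279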;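 for vesicle binding response: mean PE anti-B7-1 fluorescence of CD8+ cells relative to row control; 100% = QL9-loaded vesicles with DMSO vehicle in the same plate row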). The following applies: 2C mouse CD8+ T cells, at 7 µM, stronger effect = lower value; double positive events: measured here: CD8+/vesicle+ event percentage.
The target in test [7] is Integrin beta-1 (Homo sapiens) + Integrin alpha-4 (Homo sapiens) (UniProt P13612+P05556). In words: alpha4beta1 integrin LIBS antibody binding reduction – U937 cells, HUTS-21 mAb, flow cytometry, validation set, VLA-4 allosteric modulator project, pilot screen (AID 2674).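 Note: antibody binding induced by the VLA-4 ligand LDV present at three times its Kd; 0% = LDV ligand with antibody and no compound and 100% = antibody without LDV.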 The following applies: HUTS-21 LIBS mAb binding, at 6.7 µM, stronger effect = higher value, binding induced by LDV ligand.
Sequence of Integrin beta-1 (Homo sapiens) + Integrin alpha-4 (Homo sapiens) (P05556 whole entry, looked up): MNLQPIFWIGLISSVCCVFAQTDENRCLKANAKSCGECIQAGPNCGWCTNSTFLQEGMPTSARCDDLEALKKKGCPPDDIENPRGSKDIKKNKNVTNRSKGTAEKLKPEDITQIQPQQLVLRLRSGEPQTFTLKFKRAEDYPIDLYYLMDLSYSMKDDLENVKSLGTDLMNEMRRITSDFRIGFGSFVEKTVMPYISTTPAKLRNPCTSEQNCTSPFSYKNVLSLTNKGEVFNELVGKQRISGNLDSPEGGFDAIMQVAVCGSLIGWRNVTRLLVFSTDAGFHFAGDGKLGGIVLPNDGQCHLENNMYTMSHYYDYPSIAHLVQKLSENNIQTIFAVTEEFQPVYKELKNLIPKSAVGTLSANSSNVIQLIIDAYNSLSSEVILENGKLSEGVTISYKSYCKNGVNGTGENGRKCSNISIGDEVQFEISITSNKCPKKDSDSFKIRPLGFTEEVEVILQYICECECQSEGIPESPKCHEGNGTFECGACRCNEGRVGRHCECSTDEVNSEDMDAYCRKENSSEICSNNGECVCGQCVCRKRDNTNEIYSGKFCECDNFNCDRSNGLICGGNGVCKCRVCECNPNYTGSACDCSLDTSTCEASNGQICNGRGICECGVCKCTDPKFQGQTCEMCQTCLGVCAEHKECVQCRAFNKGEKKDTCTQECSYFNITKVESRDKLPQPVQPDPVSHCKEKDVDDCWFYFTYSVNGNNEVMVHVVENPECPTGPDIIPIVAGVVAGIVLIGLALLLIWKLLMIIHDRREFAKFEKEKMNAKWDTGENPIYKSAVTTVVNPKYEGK
Sequence of Integrin beta-1 (Homo sapiens) + Integrin alpha-4 (Homo sapiens) (P13612 whole entry, looked up): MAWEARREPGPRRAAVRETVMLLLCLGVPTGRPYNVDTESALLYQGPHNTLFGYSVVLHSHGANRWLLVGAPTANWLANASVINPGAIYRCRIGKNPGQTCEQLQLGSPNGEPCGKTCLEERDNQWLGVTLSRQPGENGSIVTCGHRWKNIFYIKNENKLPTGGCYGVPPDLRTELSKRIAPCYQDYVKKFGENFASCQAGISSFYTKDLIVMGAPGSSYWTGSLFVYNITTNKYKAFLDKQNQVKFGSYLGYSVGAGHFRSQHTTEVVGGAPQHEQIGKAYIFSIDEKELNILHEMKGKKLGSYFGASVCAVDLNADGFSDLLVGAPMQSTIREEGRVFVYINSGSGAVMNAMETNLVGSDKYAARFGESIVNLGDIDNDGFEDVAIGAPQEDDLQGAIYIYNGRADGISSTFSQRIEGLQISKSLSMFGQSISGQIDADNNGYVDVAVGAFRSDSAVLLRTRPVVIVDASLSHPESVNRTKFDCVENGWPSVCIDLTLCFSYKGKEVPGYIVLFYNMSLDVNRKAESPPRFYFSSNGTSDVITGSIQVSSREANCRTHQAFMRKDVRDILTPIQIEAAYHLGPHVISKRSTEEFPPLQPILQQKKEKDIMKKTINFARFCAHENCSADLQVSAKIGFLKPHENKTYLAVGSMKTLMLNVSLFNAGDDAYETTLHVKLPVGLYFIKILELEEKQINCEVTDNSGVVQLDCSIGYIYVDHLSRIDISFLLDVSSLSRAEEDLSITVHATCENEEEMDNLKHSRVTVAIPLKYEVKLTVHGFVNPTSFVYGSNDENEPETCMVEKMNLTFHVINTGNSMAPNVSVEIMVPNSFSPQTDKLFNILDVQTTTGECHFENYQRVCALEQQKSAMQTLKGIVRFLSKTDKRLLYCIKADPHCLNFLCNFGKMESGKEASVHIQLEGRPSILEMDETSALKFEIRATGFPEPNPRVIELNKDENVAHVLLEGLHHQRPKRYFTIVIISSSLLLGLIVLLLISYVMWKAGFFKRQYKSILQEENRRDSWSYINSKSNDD

A short description of test [8]: calorie-restriction mimetic ROS inhibitors, yeast – validation compound set, pilot screen (AID 2706;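 active = superoxide response below 65% of plate, a cut near 3 SD across the whole screen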;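 note: yeast exposed to compound for one week at 30 degrees C before staining; 100% = mean of all compound wells on the same plate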). The note with it: S. cerevisiae aging, superoxide DHE fluorescence; at 10 µM; stronger effect = lower value.
Test [9] addresses Beta-adrenergic receptor kinase 1 (Homo sapiens) (UniProt P25098). The experiment in a line: GRK2 binders displacing RNA aptamer, biochemical, validation, human GRK2, bead flow cytometry (AID 488806;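 active = aptamer binding inhibition above 30%, about 3 SD of noise from non-fluorescent compounds; inactive = inhibition at or below 30%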). The note with it: bead-bound GRK2, FAM-aptamer displacement, at 10 µM, stronger effect = higher value.
In test [10] the target is Beta-2 adrenergic receptor (Homo sapiens) (UniProt P07550). In words: agonist-induced loss of surface beta2AR – cell-based, FAP fluorogen, flow cytometry, validation set, pilot screen (AID 504459;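 active = percent response above 42, roughly 3 SD of non-fluorescent test compounds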;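 note: agonist-driven loss of surface beta2AR via internalization measured by FAP dye flow cytometry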). The following applies: Am2.2-beta2AR cells, at 10 µM, stronger effect = higher value.
Sequence of Beta-2 adrenergic receptor (Homo sapiens) (P07550 whole entry, looked up): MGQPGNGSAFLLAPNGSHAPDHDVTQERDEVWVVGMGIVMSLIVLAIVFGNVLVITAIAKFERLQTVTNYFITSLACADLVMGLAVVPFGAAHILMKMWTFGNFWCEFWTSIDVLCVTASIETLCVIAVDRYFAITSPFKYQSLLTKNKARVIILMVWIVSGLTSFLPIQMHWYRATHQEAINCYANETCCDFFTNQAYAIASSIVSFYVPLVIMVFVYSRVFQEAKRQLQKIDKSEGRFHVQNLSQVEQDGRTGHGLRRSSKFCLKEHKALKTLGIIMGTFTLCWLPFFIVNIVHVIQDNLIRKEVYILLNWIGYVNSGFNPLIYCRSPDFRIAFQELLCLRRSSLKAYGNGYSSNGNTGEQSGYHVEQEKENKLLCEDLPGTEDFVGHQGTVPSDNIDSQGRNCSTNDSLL
Test [11] concerns the target AP-2 complex subunit beta (Homo sapiens) (UniProt P63010). The experiment in a line: beta-arrestin/AP2 interaction blockers – biochemical, validation set, GST-AP2 beads, flow cytometry, pilot screen (AID 504541;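 active = inhibition above 54%, about 3 SD of non-fluorescent compounds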;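 note: AP2 carries R879A mutation and is captured from E. coli lysate; bead-bound FITC arrestin peptide fluorescence measuring arrestin peptide binding to AP2; 0% = DMSO wells and 100% = excess unlabeled arrestin peptide control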). The note with it: FITC arrestin peptide, at 10 µM, stronger effect = higher value, AP2 beta2 appendage fragment, R879A mutant.
Test [12] in a line: cytosolic pH regulators acting via V-ATPase – S. cerevisiae, pHLuorin, HTS validation (AID 504600; in the data active = response above about 15%;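 note: plate controls were DMSO for no effect and reference compound for full effect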). The following applies: V-ATPase proton transport, at 10 µM, stronger effect = higher value.
The subject of test [13] is anti-desmoglein-3 scFv antibody binding to human DSG3. In words: blockers of pathogenic pemphigus antibody–desmoglein-3 binding – biochemical, validation compound set, bead-based, flow cytometry, pilot screen (AID 588368;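 active = binding below the plate cutoff, the plate median minus 3 SD, with a reading above zero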;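 note: signal is the median channel fluorescence of bead-bound GFP antibody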). The following applies: Protein G beads, DSG3-Fc, scFv-GFP binding, at 10 µM, stronger effect = lower value.
The nature of test [14]: Nile Red efflux blockade in pump-expressing yeast – validation compound set, multiplex, phenotypic, pilot screen (AID 588506;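 active = efflux inhibition above 0.42, the validation set average plus 4 SD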;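 note: Nile Red retained in cells so higher fluorescence means more efflux inhibition; 0 = negative control wells and 1 = enniatin B 25 µM full block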). The note with it: S. cerevisiae pump-expressing triplex, Nile Red efflux flow cytometry; at 10 µM; stronger effect = higher value; the pumps come from Candida albicans.
Test [15] deals with ATP-binding cassette sub-family B member 6 (Homo sapiens) (UniProt Q9NP58). The experiment in a line: blockers of ABCB6-driven porphyrin uptake – K562-ABCB6 cells, flow cytometry, validation set, pilot screen (AID 588550;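 active = inhibition above the screen-wide mean plus 3 SD, about 51%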;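 note: 0% = DMSO wells and 100% = benzethonium chloride 70 µM positive control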). The note with it: K562-ABCB6 porphyrin accumulation, 1 h, at 10 µM, stronger effect = higher value.
Sequence of ATP-binding cassette sub-family B member 6 (Homo sapiens) (Q9NP58 whole entry, looked up): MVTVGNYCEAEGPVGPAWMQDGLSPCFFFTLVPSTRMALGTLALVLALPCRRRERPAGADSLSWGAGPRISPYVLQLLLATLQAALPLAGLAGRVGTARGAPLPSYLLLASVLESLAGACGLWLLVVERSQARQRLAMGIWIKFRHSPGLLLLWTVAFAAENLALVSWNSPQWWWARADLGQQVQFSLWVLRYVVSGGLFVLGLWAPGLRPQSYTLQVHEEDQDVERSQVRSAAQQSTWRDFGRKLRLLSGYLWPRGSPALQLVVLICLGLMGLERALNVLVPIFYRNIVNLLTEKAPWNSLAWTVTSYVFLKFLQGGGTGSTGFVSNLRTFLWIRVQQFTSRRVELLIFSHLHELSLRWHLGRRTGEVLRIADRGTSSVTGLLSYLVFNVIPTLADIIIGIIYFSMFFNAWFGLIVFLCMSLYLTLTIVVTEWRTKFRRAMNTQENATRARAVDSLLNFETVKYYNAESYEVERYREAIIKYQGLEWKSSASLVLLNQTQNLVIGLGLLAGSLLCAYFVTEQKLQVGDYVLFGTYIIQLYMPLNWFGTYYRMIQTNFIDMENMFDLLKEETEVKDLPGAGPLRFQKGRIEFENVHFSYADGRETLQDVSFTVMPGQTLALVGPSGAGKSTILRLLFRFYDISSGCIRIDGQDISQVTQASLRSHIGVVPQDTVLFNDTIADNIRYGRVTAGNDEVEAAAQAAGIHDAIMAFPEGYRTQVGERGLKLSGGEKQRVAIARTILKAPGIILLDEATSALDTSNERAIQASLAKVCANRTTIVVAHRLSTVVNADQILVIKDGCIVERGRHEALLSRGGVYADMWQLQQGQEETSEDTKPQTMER
Test [16] is described as follows: AML differentiation inducers, ER-HoxA9 marrow cells – cell-based, GFP/MAC1 double positive, flow cytometry, validation set, primary screen (AID 588685;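 active = differentiation response of at least 50%, scaled between solvent and reference control, from cells with both markers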;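 note: compound exposure lasts four days before antibody staining and flow analysis; 0% = DMSO wells and 100% = 5 µM fulvestrant positive control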). The following applies: stronger effect = higher value, normalized: vehicle 0, fulvestrant 100.

Sequence of AP-2 complex subunit beta (Homo sapiens) (P63010 whole entry, looked up, the tested form may be a part, one chain of several): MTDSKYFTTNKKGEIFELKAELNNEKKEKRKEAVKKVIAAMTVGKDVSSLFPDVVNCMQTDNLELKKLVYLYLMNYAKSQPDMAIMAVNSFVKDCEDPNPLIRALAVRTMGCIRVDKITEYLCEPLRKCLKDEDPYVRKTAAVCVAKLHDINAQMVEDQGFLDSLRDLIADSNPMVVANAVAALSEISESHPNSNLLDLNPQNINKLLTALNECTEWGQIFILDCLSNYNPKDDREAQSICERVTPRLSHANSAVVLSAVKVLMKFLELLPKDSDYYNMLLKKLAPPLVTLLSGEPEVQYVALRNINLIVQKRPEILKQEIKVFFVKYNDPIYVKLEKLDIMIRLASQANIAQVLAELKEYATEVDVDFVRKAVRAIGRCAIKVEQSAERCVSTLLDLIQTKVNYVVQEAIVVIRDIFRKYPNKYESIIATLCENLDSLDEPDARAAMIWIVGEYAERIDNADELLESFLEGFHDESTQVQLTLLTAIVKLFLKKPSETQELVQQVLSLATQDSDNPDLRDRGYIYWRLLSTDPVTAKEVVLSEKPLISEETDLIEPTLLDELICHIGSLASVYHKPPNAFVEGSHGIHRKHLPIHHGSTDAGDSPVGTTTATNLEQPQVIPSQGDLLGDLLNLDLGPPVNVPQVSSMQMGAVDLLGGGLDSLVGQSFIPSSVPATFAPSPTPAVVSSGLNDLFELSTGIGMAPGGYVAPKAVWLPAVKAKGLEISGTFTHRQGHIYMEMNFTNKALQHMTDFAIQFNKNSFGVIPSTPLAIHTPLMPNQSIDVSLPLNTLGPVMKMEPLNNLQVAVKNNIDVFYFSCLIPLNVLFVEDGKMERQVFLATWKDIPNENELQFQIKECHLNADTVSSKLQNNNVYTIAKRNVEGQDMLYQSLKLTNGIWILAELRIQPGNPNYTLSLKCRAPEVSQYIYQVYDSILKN
Sequence of Beta-adrenergic receptor kinase 1 (Homo sapiens) (P25098 whole entry, looked up): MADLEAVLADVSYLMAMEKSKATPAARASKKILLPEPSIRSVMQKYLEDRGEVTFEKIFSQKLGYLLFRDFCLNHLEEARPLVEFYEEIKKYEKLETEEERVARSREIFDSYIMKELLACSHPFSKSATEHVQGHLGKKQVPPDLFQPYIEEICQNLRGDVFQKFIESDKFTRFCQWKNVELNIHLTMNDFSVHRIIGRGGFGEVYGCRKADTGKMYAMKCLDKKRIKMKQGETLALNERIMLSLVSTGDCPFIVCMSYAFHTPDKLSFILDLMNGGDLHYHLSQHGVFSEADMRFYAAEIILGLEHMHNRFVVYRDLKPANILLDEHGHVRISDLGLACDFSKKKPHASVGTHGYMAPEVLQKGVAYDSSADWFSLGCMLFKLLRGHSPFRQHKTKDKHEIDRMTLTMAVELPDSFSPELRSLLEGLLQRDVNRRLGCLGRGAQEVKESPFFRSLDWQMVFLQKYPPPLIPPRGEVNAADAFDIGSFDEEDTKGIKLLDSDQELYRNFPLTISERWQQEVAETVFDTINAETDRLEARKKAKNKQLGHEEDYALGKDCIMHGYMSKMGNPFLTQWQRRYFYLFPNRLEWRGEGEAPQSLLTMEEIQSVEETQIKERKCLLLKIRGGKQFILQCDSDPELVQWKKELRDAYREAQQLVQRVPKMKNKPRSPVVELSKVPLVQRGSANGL

Regarding `Cc1cc(=O)oc2cc(OC(C)C(=O)NCC3CCCO3)ccc12` (stereo not drawn), in test [1], the percent of DMSO control GFP is 101% (inactive). Also, the GFP response vs DMSO is 99.6% (inactive) in test [2] and 106% (inactive) in test [4]. In addition, in test [3], the percent response of DMSO control was 104% (inactive). Moreover, the GFP response, % of DMSO in [5] was 102% (inactive). In test [6], this compound gave a double positive events of 68.8%. For the same compound, in test [6], the vesicle binding response is 554% (inactive). Also, the inhibition in [7] was -14.1% (inactive); in test [11], -3.92% (inactive); in test [15] it was 5% (inactive). Further, the superoxide response (% of plate) in [8] is 91.7% (inactive). Moreover, in test [9], the aptamer binding inhibition was 3% (inactive). The response in [10] was -0.14% (inactive); in [12], 0.04% (inactive). Moreover, in [13], the binding (% of control) is 96.8% (inactive). Moreover, the efflux inhibition (fraction of control) in test [14] is -0.28 (inactive). The differentiation response in [16] was -7.2% (inactive).
For the compound `COc1ccc(CN2CCCC(C(=O)c3ccc(Cl)cc3)C2)cc1Cn1cccn1` (stereo not drawn), the percent of DMSO control GFP in test [1] was 104% (inactive). Besides, the results for the GFP response vs DMSO in test [2] and in test [4] were 105% (inactive) and 95.9% (inactive), respectively. Also, in test [3], the percent response of DMSO control is 99.7% (inactive). Besides, the GFP response, % of DMSO in [5] is 100% (inactive). Also, the double positive events in test [6] was 61.3%. Further, the vesicle binding response in test [6] is 182% (inactive). The inhibition in test [7] was -9.13% (inactive); in test [11] it was -0.55% (inactive); in [15] it was 12% (inactive). The superoxide response (% of plate) in test [8] was 79.4% (inactive). The aptamer binding inhibition in test [9] was -4% (inactive). The response in [10] was 30.8% (inactive); in test [12], 1.1% (inactive). Also, in test [13], the binding (% of control) is 98.5% (inactive). Further, in [14], the efflux inhibition (fraction of control) was 0.05 (inactive). In addition, the differentiation response in test [16] was -3.11% (inactive).
As to `CC(=O)NS(=O)(=O)c1ccc(N)cc1`, the percent of DMSO control GFP in test [1] is 98.6% (inactive). Moreover, the GFP response vs DMSO in [2] and in test [4] was 101% (inactive) in each case. For the same compound, in [3], the percent response of DMSO control was 97% (inactive). The GFP response, % of DMSO in [5] was 104% (inactive). In test [6], this compound yielded a double positive events of 62.3%. Moreover, the vesicle binding response in [6] is 335% (inactive). The inhibition in test [7] was 0.59% (inactive); in [11] it was -0.64% (inactive); in [15] it was 5% (inactive). The superoxide response (% of plate) in [8] is 101% (inactive). In [9], the aptamer binding inhibition was 2% (inactive). Besides, the response in test [10] is -16.2% (inactive); in [12], 0.06% (inactive). Besides, in test [13], the binding (% of control) was 103% (inactive). Besides, the efflux inhibition (fraction of control) in test [14] is 0.04 (inactive). For the same compound, the differentiation response in test [16] was -3.02% (inactive).
With `O=C(O)c1cc2cc(F)ccc2[nH]1`, in test [1], the percent of DMSO control GFP is 101% (inactive). Further, the GFP response vs DMSO is 101% (inactive) in test [2] and 98.6% (inactive) in test [4]. Also, the percent response of DMSO control in test [3] is 105% (inactive). In addition, the GFP response, % of DMSO in test [5] was 102% (inactive). Besides, the double positive events in test [6] amounted to 64.7%. For the same compound, the vesicle binding response in [6] was 894% (inactive). Moreover, the inhibition in test [7] was -15% (inactive); in test [11] it was 8.62% (inactive); in [15], 14% (inactive). In addition, the superoxide response (% of plate) in test [8] is 113% (inactive). Further, the aptamer binding inhibition in test [9] is 3% (inactive). The response in test [10] was 0.15% (inactive); in test [12], 1.32% (inactive). In addition, in test [13], the binding (% of control) is 97.2% (inactive). Moreover, the efflux inhibition (fraction of control) in test [14] is -0.14 (inactive). In test [16], the differentiation response is -1.71% (inactive).

As a reminder, the inhibition is the drop in the measured response relative to a control, in per cent.
